Screening results from PubChem.
In the library only some 0.56% were active in any assay of this set; here they are far more common.
CBFb-RUNX1 inh – inhibitors of human CBF-beta and RUNX1 interaction | Q01196+Q13951 | 230,000 tested, under 10 active | AlphaScreen CBFb-His/RUNX1-biotin binding, biochemical | AID 1477 | Potency, µM (top dose mostly 59.8 µM), for inactives: top-dose activity, negative = inhibition, most hits filed as inhibitors; also: % of control where 0% means no effect
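Inhibition was taken as any reduction in AlphaScreen signal from the CBF-beta–RUNX1 pair (His and biotin tags, 30 nM each), measured after compound (15 min) and bead (90 min) incubations at room temperature.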
PKM2 act – activators of human pyruvate kinase M2 | P14618 | purified PKM2, Kinase-Glo ATP luminescence, activation; response scale: 0% is enzyme alone, no compound | 260,000 compounds, 0.34% hits | Potency, µM (highest dose often 57.5 µM), for the others: top-dose activation, actives largely listed as activators; also: potency is read from the fitted curve at half-maximal effect; % is scaled to controls: 0 for no effect and ±100 for the full control effect; nearly all actives have a fitted effect of over 55% in size
Target sequence (P14618 whole entry, looked up): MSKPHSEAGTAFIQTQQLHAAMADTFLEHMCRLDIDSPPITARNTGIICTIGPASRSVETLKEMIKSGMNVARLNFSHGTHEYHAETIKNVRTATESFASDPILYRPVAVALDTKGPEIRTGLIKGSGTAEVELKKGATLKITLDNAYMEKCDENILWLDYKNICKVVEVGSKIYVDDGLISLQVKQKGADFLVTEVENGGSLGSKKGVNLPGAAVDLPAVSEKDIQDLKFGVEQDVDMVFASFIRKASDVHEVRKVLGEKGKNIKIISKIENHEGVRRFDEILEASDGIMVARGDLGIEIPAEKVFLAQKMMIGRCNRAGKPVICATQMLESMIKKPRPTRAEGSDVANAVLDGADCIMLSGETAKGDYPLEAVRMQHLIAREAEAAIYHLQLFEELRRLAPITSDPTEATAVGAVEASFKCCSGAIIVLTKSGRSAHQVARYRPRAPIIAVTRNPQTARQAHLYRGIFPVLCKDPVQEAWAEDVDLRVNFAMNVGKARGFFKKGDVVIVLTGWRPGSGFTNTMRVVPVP
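Kinase-Glo luminescence reports ATP generated from ADP (0.1 mM) and PEP (0.5 mM) by purified hPK-M2 after 1 h at room temperature, pH 7.2 imidazole buffer; intermediate enzyme activity allows detecting inhibitors and activators.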
Tb PFK block – blocks T. brucei phosphofructokinase. O15648. T. brucei PFK, ADP-Glo luminescence. Potency, µM (doses to about 57.5 µM), without a hit: at the highest dose activity, negative = inhibition, usual class: inhibitors. 330,000 compounds, 0.17% hits;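 also: potency is read from the fitted curve at half-maximal effect; 0% = uninhibited 1x PFK enzyme wells and -100% = no-enzyme wells; nearly all actives have a fitted effect of over 60% in size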
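Compounds were pin-transferred as a titration series up to 57 uM into substrate buffer (0.5 mM F6P, 0.1 mM ATP, pH 8.0), then 1.25 nM PFK was added and reactions ran 45 min before ADP-Glo detection.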
KinaseGlo FLuc – blocks Kinase-Glo luciferase, a counter-screen artifact; Q27757; Kinase-Glo luciferase, ATP luminescence, 8 min; Potency, µM (top dose mostly 38.3 µM), without a hit: at the top dose activity change, negative = inhibition, usual class: inhibitors; 200,000 compounds, 0.28% hits; also: potency is read from the fitted curve at half-maximal effect; % is scaled to controls: 0 for no effect and ±100 for the full control effect; nearly all actives have a fitted effect of over 60% in size
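Light output from Kinase-Glo luciferase with luciferin and 10 uM ATP in 50 mM imidazole pH 7.2, KCl, MgCl2, Tween 20, BSA; compound pin-delivered, 8-min ambient incubation, then luminescence read.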
GALK inhibitor – blocks human galactokinase activity; 270,000 compounds, 0.007% hits; Potency, µM (titrated, usually from 57.5 µM), inactives show at the highest dose activity change, negative = inhibition, actives largely listed as inhibitors; Purified GALK, Kinase-Glo residual ATP luminescence; AID 1868; also: potency is read from the fitted curve at half-maximal effect; % is scaled to controls: 0 for no effect and ±100 for the full control effect
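Quantitative HTS: GALK 5 nM, ATP 35 uM, galactose 100 uM, 1 h room temperature, then luciferase-based ATP detection.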
Starred values were filed as active, the others as inactive; ? = inconclusive; · = no result shown; ! = a repeat was not active; [ ] = remark or other dose. Calls follow the shape of the dose curve; as a rule, active = well fitted curve in the direction sought with a large enough effect; inconclusive = small, poorly fitted or top-dose-only effect, or another doubt; inactive = no such curve, though single readings can be large; an effect the other way counts as inactive or inconclusive.

SMILES	CBFb-RUNX1 inh	PKM2 act	Tb PFK block	KinaseGlo FLuc	GALK inhibitor
Cc1cc(C)n(-c2nc3ccccc3nc2N2CCN(S(=O)(=O)c3ccc(F)c(C)c3)CC2)n1	5%	10µM*	4%	5%	0%
C[C@H]1Cc2c(COc3ccccc3)nc3c(c2CO1)CN(S(=O)(=O)c1ccc(Cl)c2nonc12)CC3	15%[13.1 µM]	-9%[11.5 µM]	·	-7%[7.66 µM]	·
Cc1nnc(NC(=O)CSc2ccc(-c3cccnc3)nn2)s1	-12%	2.8µM*	-7%	2%	0%
O=C(COc1ccccc1)N1CCN(S(=O)(=O)c2cccs2)CC1	3%	7.9µM*	26%	0%	0%
COc1ccccc1NC(=O)CSc1nc(N)c(C#N)cc1C#N	-7%	14µM*	0%	-3%	-2%
CC(=O)NCCN1C(=O)S/C(=C\c2cccs2)C1=O	-23%	-6%	-9%	0%	12%
CCCc1ccc(-c2cc(C(=O)NN3CCOCC3)c3ccccc3n2)cc1	-9%	-1%	1%	-6%	1%
CCNC(=S)NNC(=O)c1cc(-c2ccc(OCC)cc2)nc2ccccc12	-2%	9%	-3%	1µM*	·
Cn1c(=O)n(C)c2cc(S(=O)(=O)NCc3ccccc3)ccc21	8%	18µM*	-2%	13%	4%
O=[N+]([O-])c1ccccc1S(=O)(=O)N1CCN(S(=O)(=O)c2ccc3c(c2)OCCO3)CC1	·	·	5%	·	·
CN1\C(=C/C=C/C=C/C=[N+](C)C)C(C)(C)c2ccccc21	-22%	·	-20%	11µM*	22%
Cc1ccc(S(=O)(=O)NCC(=O)NCC(=O)OCc2c(F)cccc2Cl)cc1	-13%	35µM*	-24%	-1%	-1%
BrC(Br)C(Br)Br	4%[21.7 µM]	·	·	·	·
COc1cccc(C2=Nn3c(nnc3-c3ccccc3C)SC2)c1	-12%	·	·	·	·
O=C(/C=C/Nc1ccccc1)c1ccccc1	-2%	4%	-9%	7.1µM*	6%
O=C(N/N=C/c1ccccc1Cl)c1n[nH]c2c1CCCC2	-2%	-15%	-5%	3.2µM*	1%
COc1cccc(NC(=O)CN(c2ccc([N+](=O)[O-])cc2)S(=O)(=O)c2ccccc2)c1	-13%	4µM*	10%	-4%	0%
Nc1ncnc2c1ncn2[C@@H]1O[C@H](COP(=O)(O)OP(=O)(O)OC[C@H]2OC(O)[C@H](O)[C@@H]2O)[C@@H](O)[C@H]1O (stereo not given in full)	6%	·	·	·	·
CC(=O)NCCCC[C@H](NC(=O)OC(C)(C)C)C(=O)Nc1ccc2c(C(F)(F)F)cc(=O)oc2c1	28%	·	·	·	·
O=S(=O)(Nc1c(F)cccc1F)c1ccc2c(c1)OCCO2	·	-4%	2%	·	-1%
O=S(=O)(c1ccc(F)cc1)N1CCC(n2cnc3ccccc32)CC1	·	·	-1%	·	1%
CCOC(=O)N1CCN(/[N+]([O-])=N/Oc2ccc([N+](=O)[O-])cc2[N+](=O)[O-])CC1C (stereo not given)	-2%	·	·	·	·
CC(=O)Nc1ccc(SCC(=O)N2CCN(S(=O)(=O)c3ccccc3)CC2)cc1	·	?	1%	·	12%
COc1ccc(C(=O)Nc2ccccc2C(=O)N/N=C/c2ccco2)cc1	-1%	-59%	-14%	2.8µM*	9%
Cc1ccc(S(=O)(=O)N2CCCCC2)cc1NC(=O)Cn1cnnn1	4%	14µM*	2%	·	-1%
SMILES	CBFb-RUNX1 inh	PKM2 act	Tb PFK block	KinaseGlo FLuc	GALK inhibitor
CCN(/N=C/c1cccs1)c1cc(=O)n(C)c(=O)[nH]1	-3%	22µM*	-8%	0%	2%
Cc1ccc2c(c1)Cc1nc3ccccc3nc1-2	26%	-47%	-13%	8.9µM*	13%
O=C(c1ccc2c(=O)n(Cc3ccc(Cl)cc3)c(=S)[nH]c2c1)N1CCCC1	·	·	-4%	·	7%
CN1C=CC(=C2C(=O)c3ccccc3C2=O)C=C1	9%	0%	-3%	?	0%
COc1ccc(CNC(=O)C2=CCN(S(=O)(=O)c3ccc(C)cc3)CC2)cc1	4%	14µM*	-8%	·	5%
CN(C)c1ccc(/C=C(\Cl)c2nc3ccccc3s2)cc1	-4%	0%	1%	13µM*	-4%
CC(=O)Nc1ccc(N/C=C/C(=O)c2ccccc2)cc1	·	0%	-1%	·	4%
Cc1ccc(NC(=O)C2CCN(S(=O)(=O)c3c(C)noc3/C=C/c3ccco3)CC2)nc1	?	4%	0%	1%	3%
CC1CC=CC2C1C(=O)N(Cc1ccccc1)C2c1ccc(-c2ccoc2)cc1F (stereo not given)	-1%	·	·	·	·
O=c1oc2ccccc2c(O)c1/C=N/c1nc(-c2ccc(O)c(O)c2)cs1	·	·	·	-3%[7.66 µM]	·
O=C(Nc1ccccc1)C1=C(O)CC(c2ccc(Cl)cc2)N2CCN=C12 (stereo not given)	-1%	18µM*	5%	-1%	-2%
N#CC(C#N)=C1NC2(CCCCC2)Cc2ccccc21	2%	3%	1%	·	1%
COc1cccc(-c2nn(C)c3sc(C(=O)NCc4ccc5c(c4)OCO5)cc23)c1	-7%	1%	0%	-1%	1%
COC(=O)c1cc(C(=O)c2cccc(Cl)c2Cl)cn1C	4%	25µM*	3%	-2%	-5%
CCNC(=S)NNC(=O)c1cc(-c2cccc(OC)c2)nc2ccccc12	-2%	-27%	1%	?	·
Oc1c(C=Nc2cccc3cccnc23)sc2ccccc12	?	2%	?	10µM*	2%
Brc1ccc(-c2nc(-c3ccccn3)no2)o1	5%	-67%	-8%	13µM*	5%
Cc1cc2n(n1)C(c1ccccc1Cl)Nc1ccccc1-2 (stereo not given)	0%	18µM*	-1%	0%	-1%
CC(C)(C)c1nnc(NC(=O)Nc2ccc(Cl)cc2)s1	-1%	5%	0%	·	1%
O=C(CSc1n[nH]c(-c2cccs2)n1)N1CCN(S(=O)(=O)c2ccccc2)CC1	3%	25µM*	-1%	3%	-5%
O=S(=O)(c1ccc(OCC(O)CNCc2ccco2)c(Cl)c1)N1CCOCC1 (stereo not given)	2%	4µM*	4%	-5%	1%
Cn1c(=O)n(C)c2cc(S(=O)(=O)NCc3ccco3)ccc21	-4%	?	1%	0%	5%
O=C(c1ccc(NS(=O)(=O)c2cccc([N+](=O)[O-])c2)cc1)N1CCN(C(=O)c2ccco2)CC1	·	·	1%	·	·
CCS(=O)(=O)N1CCN(S(=O)(=O)c2ccccc2[N+](=O)[O-])CC1	0%	?	4%	3%	-2%
Cc1ccc(C(=O)Nc2ccccc2N2CCOCC2)c(C)c1	·	·	·	-2%	·
CCC(=O)OCCNc1cc(Sc2nc3ccccc3s2)c2nonc2c1[N+](=O)[O-]	-1%	?	2.7µM*	-4%	-1%
